Compounds without any hit were thinned out: in the full panel of roughly 83,000, 20% have a hit.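 Plates (96-well) were seeded with cells, treated with compound at one concentration, and incubated for 48 hours before percent growth was determined.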 A number with no mark means an inactive call. Activity calls are given as the source filed them. Rule for the calls: active = growth percent below 10; inactive = the rest.
Legend:
Assay in all cases: NCI-60 one-dose screen, 48 h (100 = growth as untreated, 0 = no growth, -100 = all killed)
Conditions in all cases: 10 µM unless noted
NCI-H23 lung = system: NCI-H23 lung
NCI-H226 lung = system: NCI-H226 lung
NCI-H322M lung = system: NCI-H322M lung
HOP-62 NSCLC = system: HOP-62 NSCLC
HOP-92 NSCLC = system: HOP-92 NSCLC
NCI-H522 lung = system: NCI-H522 lung
A549/ATCC NSCLC = system: A549/ATCC NSCLC
786-0 renal = system: 786-0 renal
COLO 205 colon = system: COLO 205 colon
DU-145 prostate = system: DU-145 prostate
K-562 leukemia = system: K-562 leukemia
MDA-MB-231 breast = system: MDA-MB-231 breast
RXF 393 renal = system: RXF 393 renal
SF-268 CNS = system: SF-268 CNS
SF-295 CNS = system: SF-295 CNS
SF-539 CNS = system: SF-539 CNS
UACC-257 melanoma = system: UACC-257 melanoma
M14 melanoma = system: M14 melanoma
NCI-H460 lung = system: NCI-H460 lung
MALME-3M melanoma = system: MALME-3M melanoma

Compound	growth (NCI-H23 lung)	growth (NCI-H226 lung)	growth (NCI-H322M lung)	growth (HOP-62 NSCLC)	growth (HOP-92 NSCLC)	growth (NCI-H522 lung)	growth (A549/ATCC NSCLC)	growth (786-0 renal)	growth (COLO 205 colon)	growth (DU-145 prostate)	growth (K-562 leukemia)	growth (MDA-MB-231 breast)	growth (RXF 393 renal)	growth (SF-268 CNS)	growth (SF-295 CNS)	growth (SF-539 CNS)	growth (UACC-257 melanoma)	growth (M14 melanoma)	growth (NCI-H460 lung)	growth (MALME-3M melanoma)
COc1nc2c(c(=O)n1C)CN(Cc1ccccc1)C=N2	103%	109%	128%	94.2%	21.2%	95.1%	87.6%	103%	107%	114%	93.2%	119%	109%	106%	109%	116%	94.9%	101%		
CC(C)c1c(C(=O)c2ccccc2)c(-c2ccccc2)c(-c2ccc(F)cc2)n1CC[C@@H](O)C[C@@H](O)CC(=O)O	56.8%	62.2%	58.6%	90.1%		25.9%	100%	77.5%	55.3%	105%	71.3%		36.6%	34.7%	30.7%	80%	83.8%	63.8%	87.5%	85.2%
COc1ccc(/C=C\c2cc(OC)c(OC)c(OC)c2)cc1OC(=O)c1cccc(Cn2cc(CCOC(=O)[C@H](N)Cc3cn(C)c4ccccc34)nn2)c1	29.6%	19.8%	50.1%	44.3%	61.6%	18.9%	19.7%	15.7%	-54.5% (active)	-8.08% (active)	4.84% (active)	42.8%	34.9%	23.1%	14.2%	-13.6% (active)	68.2%	9.47% (active)		65.4%
O=C1c2ccccc2OC=C(c2ccccc2)N1CCCCNc1ccc(S(=O)(=O)Nc2ncccn2)cc1	101%	91.4%	92.8%	90.1%	75.8%	82.9%	81.3%	90.6%	114%	109%		96.8%	98.9%	91%	94%	102%	91.6%	99.6%		110%
CN(C)c1ccc(N=Nc2ccc(Br)cn2)c(O)c1	19.3%	7.29% (active)	21.1%	18.5%	50.3%	14.4%	10.3%	20.5%	7.48% (active)	24.7%		34.1%	55.5%	16.8%	17.4%	-10.2% (active)	-11.5% (active)	-1.74% (active)		17.8%
NC(=NCCCC1(c2ccccc2)CCCC1)Nc1ccc(Cl)cc1	44%	96.5%	36.2%	69.6%	9.43% (active)	56.9%	63.1%	65.5%	-72.5% (active)	37.8%		1.92% (active)	51.7%	58.5%	10%	51.3%	26.4%	-65.5% (active)		-48.9% (active)
COc1cc(-c2nc3ccccc3[nH]2)ccc1OCC(=O)N=Nc1c(O)[nH]c2ccc(Cl)cc12	-42.4% (active)	103%	-7.85% (active)	-61.5% (active)	-36.2% (active)	-43.4% (active)	35.6%	-79.9% (active)	-48.5% (active)	-37.8% (active)	-25.4% (active)	-87.4% (active)	-56.5% (active)	-72.9% (active)	-68.8% (active)	-83.9% (active)	-18.7% (active)	-71.7% (active)		-66.9% (active)
Clc1ccc2c(NCCNc3nc(N4CCOCC4)nc4ccccc34)ccnc2c1	44%	-22.5% (active)	15.9%	-37.1% (active)	-41.6% (active)	-70.6% (active)	5.31% (active)	-39.9% (active)	-67.5% (active)	29.9%		-56% (active)	-39.4% (active)	11.5%	-83% (active)	-80.2% (active)	90.5%	-65.5% (active)		-50.9% (active)

From PubChem BioAssay (NCI)
